The test relates to VDR:RXRa (NR concentration 270 nM, RXRa partner concentration 90 nM). In words: PBM binding z-score (relative to random genomic background probes); higher = stronger binding; sequences stand for … in GC…GCGATTGACAGCGTAGAATGAAGG
As for the experimental part: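 Protein-binding microarray (Agilent 4x180K custom design, double-stranded 60-nt probes: 5' GC cap, 34-nt variable region, 24-nt constant primer region; full probe sequence given). Purified or IVT nuclear receptor:RXRα heterodimers (3:1 NR:RXRα, mostly 270:90 nM) or homodimers were incubated for 1 h in PBS with 2% milk and no ligand, then detected with Alexa488 antibodies. Fluorescence from o1-orientation probes (~5 replicates averaged) was converted to z-scores against 500 random hg19 background probes. Variable regions are seed direct-repeat (DR0–DR5) sites, all their single-nucleotide variants and half-site ablations.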
In turn, CCTACTGGGCCATTCAGAGGTCGTTGATCATATG came in with a PBM binding z-score of 1.49.
Turning to ATCGAGAGGTCGTGAGGTGAGTATACAGAAAGGC, the PBM binding z-score was 3.3.
As for ACTAGCAGGCCAAATTTGGGTCACTCAAACAAAG, the figure is 0.734.
GCTACTGGGGCATCAGCAGGTTACCATAACTTAA yielded a PBM binding z-score of 0.0562.
With ATCTCAAGGTAACAAGTTCAGTGAAAGAGAGGAC the figure was 2.8; with CCTACTGGGGCAAAGGTTACCATACTCAGTACGA, 1.86; with ATATCTAGGTAACCAAGTTCAGTGAATGCCGAAC, 3.97.
With GCTTACGGGTCAACGGTTATAGCATGAATAGAAT the figure was 3.88; with CCTTACGGGTCACTCCAGGTTATAACATCGGAGT, 4.09.
With TCATATAGGTAAAAGGGGAAAGTCGGTGTGGTAA the figure was 0.861.
With CCTTACGGGTCACGCCAGGTTATAGCATCGGAGT, the PBM binding z-score amounted to 5.36.
For TCATATAGATAATACAGGTGAAAGTCGGCATCTA, the PBM binding z-score came to 1.17.
In the case of GCTTGTAGATCAAGGTTATGAAAGACTAAGCTAA, the PBM binding z-score was determined as 0.325.
As for CCAGACAGGTGAACGGTAACTCAGTCTGGTACGC, the PBM binding z-score is -0.205.
As for TCTGCTAGTTCAGTTGGTCAGCTAACGAGCTGCC, the PBM binding z-score was -0.158.
The sequence GCTGCTAGGTCACCTGATGGTCAGCTAAAGCTCG returned a PBM binding z-score of 1.31.
GCTAGTTGGTCAGTAAAAGGTAACACACCGGTCG: the PBM binding z-score was found to be 0.0911.
In turn, CAGCCTAGGTCAGGTCCAGTATAGGAGGAACGTT came in with a PBM binding z-score of 0.304.
As for ATGTGTAGGTTATCGGGTCATTCAGTTTGCGCAT, the figure is 5.25.
As for CCTACTGGGCCCTCAGGTCATTGATATCAACGTT, the figure is 1.43.
As to ACTAGCAGGCTAAGGGTCACTCAAGATTAGTCCG, the PBM binding z-score came to 2.97.
With AGAACGAGGGCACGCGGAGTTGATAGCAGAGTAG the figure was 1.95; with CGTCCAAGGTCAGAGAGGTCAGTGAATGCCGAGT, 7.26; with CCTACTGGGCCAAAAAGGGCATTGATGCCGATAA, 1.01.
As for CAAACTAGGTCACAGAGGTCAAGGTCCGTGCGTA, the figure is 7.73; as for CTCGAAAGCTCGGTTGAGGTGAGTATACGGATAA, -0.326.
Consider ATATCTAGGTTAAGGGTCATTCAGGTTGGTTCGC, for which the PBM binding z-score was 5.89.
AGAATGAGGTTACCAAAGATCAGGGGAACGCTTG had a PBM binding z-score of 1.49.
Consider AGAATGAGGTTAAGCTCAGGGAAACAGAATACAT, for which the PBM binding z-score was 1.26.
For TTACCAAGGTGCGCTGAGGTCGTTGATCCAACTC, the PBM binding z-score came to 4.07.
As for CCGACTGGGGCAAGGTAACCATAACGCACAGCCA, the figure is -0.466; as for GCGACTGGGGCATCAGCAGGTTACCGTAACTTAA, -0.147; as for CGTCAAAGTTCAAGGTAACGAAACAGAAAGCAGC, 3.7.
Turning to TTACCAAGGTGAAGGTGGTTGATCCCTCTGTAGA, the PBM binding z-score stood at 0.0919.
As to CCGAATAGGTTATGGGGCATTCAGGCAACGGTGA, the PBM binding z-score is 0.258.
Sequence CCTAGTTGGTCAGGAGGTCACTCACCGGATATGA returned a PBM binding z-score of 3.4.
In turn, TCTTGTAGATCAAAAGTTAAGAAAGCCGAAGCCT displayed a PBM binding z-score of 0.386.
Consider CGAATTAGGTCAAGGACAGTGAATCTCCGCACGC, for which the PBM binding z-score amounted to 1.61.
With CTCGAAAGGTCGATTGAGGTGAGTATACGGATAA the figure was 3.76; with GATACAGGGCCAAGGCCAGAGTACGCGTATTGAT, -0.59.
